Source: PubChem BioAssay AID540277 (National Center for Advancing Translational Sciences (NCATS), 2011)
Out of some 320,000 compounds screened, about 55 (0.02%) were called active. Not shown: some 3% with an inconclusive outcome. This is one part of a sample in which actives are shown more often than they occur. Cut-off read from the data, not from the text of the source: active = potentiation above about 80%; inconclusive = between about 30% and that limit; inactive = weaker than that.

Target: Transient receptor potential cation channel subfamily V member 1 (Homo sapiens) (UniProt Q8NER1)
Assay: HTS Assay for Compounds that Act as Potentiators of the Vanilloid Receptor 1; note: 0% is about no effect
Conditions: TRPV1-expressing cells, Fluo-8 calcium influx, capsaicin EC20 potentiation; at 8.33 µM; hits give high values
Text: The transient receptor potential ion channel, family V, number 1, (TRPV1) is one of the most important molecular transducers of painful stimuli and a potential target for analgesic drug development. Although recent clinical trials with orthosteric antagonists have not produced a successful drug because of a hyperthermia side effect and their tendency to block thermal noxious pain, this ion channel is undeniably well placed in the pain pathway, and the idea of blocking pain signals before they enter the CNS is an excellent concept and of proven efficacy when TRPV1 agonists are used. We propose a new approach involving allosteric modulation to impose an activity-dependent constraint within the context of inflammation and tissue damage that would alter the responsiveness of the channel in a way that an orthosteric vanilloid antagonist cannot achieve. We believe that the allosteric modulator approach has not been explored for this target. The main goal of this proposal is to identify additional, new, potent allosteric modulators of TRPV1 that can be used to investigate TRPV1 function. Our recent report provides evidence of proof of concept, but the compounds are just at the edge of utility in terms of potency. […] The question of whether they can be used as analgesic agents is complex, but if suitable compounds are identified then testing for analgesic properties will be conducted. NIH Chemical Genomics Center [NCGC] NIH Molecular Libraries Probe Centers Network [MLPCN] MLPCN Grant: MH089480-1A1 Assay Submitter (PI): Michael Iadarola, National Institute of Dental and Cranofacial Research
Upon TRPV1 activation in TRPV1 cells, the channel opens and extracellular cations flow through the channel into the cytosol. A calcium binding dye (Fluo-8) becomes fluorescent when bound to calcium. This dye is pre-loaded into cells and is used as a marker for calcium influx. The amount of accumulated calcium is precisely quantified using the FDSS kinetic reader and the calcium dye. For the HTS assay, freshly prepared cells are plated at a density of 2000/well in 3 ul medium in 1536-well plates and cultured overnight at 35.5C. Cells will be loaded with 1 ul of the homogeneous calcium dye (ABD Bioquest) at room temperature for 40 to 90 minutes. Plates will be loaded into the FDSS kinetic reader and a 1 sec / cycle for 10 second baseline signal will be measured. Compound library will then be added with a pintool at 23 nl and measured kinetically for 3 minutes. This portion of the read is considered the agonist portion of the screen. Following the 3 minutes of incubation, an on board pipettor will deliver 1 ul of capsaicin for a final concentration equal to the EC20. Signal will be measured kinetically for an additional 2 minutes. This portion of the read is considered the allosteric enhancer portion of the screen. The FDSS reader has a standard filter set capable of measuring calcium bound Fluo-8 (ex=480 and em=520 nm).

Transient receptor potential cation channel subfamily V member 1 (Homo sapiens), sequence (Q8NER1 whole entry, looked up): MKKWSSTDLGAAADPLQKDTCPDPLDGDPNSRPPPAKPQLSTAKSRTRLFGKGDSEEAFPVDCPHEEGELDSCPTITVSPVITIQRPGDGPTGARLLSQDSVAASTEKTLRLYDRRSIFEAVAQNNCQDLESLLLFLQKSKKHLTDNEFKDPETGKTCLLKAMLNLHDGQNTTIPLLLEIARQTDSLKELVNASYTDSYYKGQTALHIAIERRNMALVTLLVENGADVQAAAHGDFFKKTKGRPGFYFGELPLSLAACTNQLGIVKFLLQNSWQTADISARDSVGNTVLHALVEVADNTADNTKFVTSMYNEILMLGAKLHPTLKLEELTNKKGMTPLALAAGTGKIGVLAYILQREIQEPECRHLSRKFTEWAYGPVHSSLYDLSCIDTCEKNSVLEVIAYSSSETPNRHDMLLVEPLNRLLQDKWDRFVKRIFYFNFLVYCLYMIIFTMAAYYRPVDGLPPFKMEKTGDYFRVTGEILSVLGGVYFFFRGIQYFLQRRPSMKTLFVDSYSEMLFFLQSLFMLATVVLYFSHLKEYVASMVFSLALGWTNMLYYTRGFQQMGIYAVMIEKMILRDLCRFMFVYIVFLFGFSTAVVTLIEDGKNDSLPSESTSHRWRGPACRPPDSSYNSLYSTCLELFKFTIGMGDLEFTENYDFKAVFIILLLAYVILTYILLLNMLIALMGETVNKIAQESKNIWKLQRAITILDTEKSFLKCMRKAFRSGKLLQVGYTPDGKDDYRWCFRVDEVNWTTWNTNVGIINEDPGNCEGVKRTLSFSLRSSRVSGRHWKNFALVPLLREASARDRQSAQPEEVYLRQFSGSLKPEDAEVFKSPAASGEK

| SMILES | potentiation |
| --- | --- |
| Cn1c(SCC(=O)Nc2ccc(N3CCOCC3)cc2)nnc1C(F)(F)F | 1.26% (inactive) |
| CCC1(C)NC(=O)N(CC(=O)N2CCN(c3cccc(Cl)c3)CC2)C1=O (stereo unspecified) | -16.1% (inactive) |
| COC(=O)C(C)NC(=O)COc1ccc2ccccc2c1 (stereo unspecified) | 3.51% (inactive) |
| O=C(O)CSc1ccc(S(=O)(=O)N2CCCC2)cn1 | 5.08% (inactive) |
| Cc1ccc(-c2nn(-c3ccccc3)cc2C(=O)NC2CCC(O)CC2)cc1 (stereo unspecified) | -7.64% (inactive) |
| COc1ccc(CN2CCc3nc(Nc4ccccc4)ncc3C2)c(OC)c1OC | 1.32% (inactive) |
| CC(C)n1ncc2c(C(=O)Nc3ccc(CC#N)cc3)cc(C3CC3)nc21 | -24.2% (inactive) |
| CN(C)S(=O)(=O)c1ccc(C(=O)NCC2(N3CCOCC3)CCCCC2)cc1 | -44.6% (inactive) |
| O=S(=O)(Nc1ccc2nc(N3CCOCC3)sc2c1)c1ccccc1 | 15.8% (inactive) |
| Cc1ccc(NC(=O)Cc2nc(COC(=O)C(C)NS(=O)(=O)c3ccc(C)cc3)cs2)cc1 (stereo unspecified) | 1.83% (inactive) |
| Cc1ccc(OCCC(=O)Nc2ccc(S(=O)(=O)Nc3nccs3)cc2)cc1 | 17.5% (inactive) |
| Cc1cccc(OCCC(=O)OCc2csc(CC(=O)Nc3ccccc3C)n2)c1 | -3.33% (inactive) |
| COc1ccccc1CNC(=O)COC(=O)c1sc(C)nc1C | 1.52% (inactive) |
| COc1ccc(S(=O)(=O)N2CCOCC2)cc1NC(=O)Cc1coc2cc(C)ccc12 | 4.1% (inactive) |
| Cc1cc(C)cc(OCC(=O)OCC(=O)NC2CCCC2)c1 | 19.9% (inactive) |
| Cc1cccc(NS(=O)(=O)c2cccc(C(=O)NNC(=O)c3ccccc3O)c2)c1 | -12.6% (inactive) |
| O=C(COC(=O)c1ccccc1)c1ccc2c(c1)OCCO2 | 3.76% (inactive) |
| Cc1ccc(OCC(=O)N2CCN(S(=O)(=O)c3ccc(Cl)s3)CC2)cc1C | -16.7% (inactive) |
| CN(CC(=O)NC1CCN(Cc2ccccc2)CC1)S(=O)(=O)c1ccc(Cl)s1 | 6.87% (inactive) |
| Cc1ccc(S(=O)(=O)Nc2nc(CN3CCOCC3)nc3sc(C)c(C)c23)cc1 | 21.7% (inactive) |
| Cc1c(C(=O)NNC(=O)c2ccncc2)oc2ccccc12 | -17.2% (inactive) |
| Cc1n[nH]c(=O)c2c(NC(=O)CSc3cc(Cl)ccc3Cl)oc(C)c12 | 13.8% (inactive) |
| COc1ccc(-c2nc3c(c(SCC(=O)Nc4ccc(C(=O)O)cc4)n2)Cc2ccccc2O3)cc1 | 15.9% (inactive) |

| SMILES | potentiation |
| --- | --- |
| COc1ccc(S(=O)(=O)Nc2cccc3cccnc23)c(N)c1 | 13.6% (inactive) |
| CN(c1ccccc1)S(=O)(=O)c1cccc(NC(=O)Cc2ccc(Cl)cc2)c1 | -2.65% (inactive) |
| O=C(COC(=O)CNC(=O)C1CCCCC1)NCc1ccccc1 | -6.14% (inactive) |
| Cc1csc2nc(COC(=O)c3cccc(N(C)C)c3)cc(=O)n12 | 15% (inactive) |
| COc1ccc(CN2CCN(C(=O)c3cc(C4CC4)nn3-c3ccccc3)CC2)cc1F | 1.31% (inactive) |
| CC(C)N(Cc1nnc(-c2ccccc2Br)o1)C(=O)c1cc(Cl)nc2ccccc12 | -18.4% (inactive) |
| O=c1ccc2c(-c3ccccc3S(=O)(=O)O)c3ccc(O)c(O)c3oc-2c1O | 12.9% (inactive) |
| Cc1cc(C(=O)COc2ccccc2Cl)c(C)n1C1CC1 | -5.33% (inactive) |
| COc1cc(OC)c(C(=S)N2CCCC2)cc1OC | -20.3% (inactive) |
| CCC(C(=O)N1CCN(S(=O)(=O)c2sc(C(=O)O)c(C)c2C(=O)O)CC1)c1ccccc1 (stereo unspecified) | -6.07% (inactive) |
| Cc1noc(C)c1C(=O)NCC1COc2ccccc2O1 (stereo unspecified) | -2.08% (inactive) |
| Cc1cc(C(=O)COc2ccc(Br)cc2F)c(C)n1C1CC1 | -6.81% (inactive) |
| O=C(Nc1ccc2c(c1)OCCO2)C1CCCC1 | -1.56% (inactive) |
| Cc1ccc(NC(=O)Cn2c(C)csc2=O)cc1 | 15% (inactive) |
| COc1ccc(S(=O)(=O)N2CCOCC2)cc1NC(=O)CC1CC2CCC1C2 (stereo unspecified) | 2% (inactive) |
| CN1CCN(C2=NCCO2)CC1 | -4.44% (inactive) |
| CC1CC1C(=O)OCC(=O)Nc1cccc(F)c1 (stereo unspecified) | -20.7% (inactive) |
| CCN(c1ccccc1)S(=O)(=O)c1ccc(OCC(=O)N2CCCC2)cc1 | -12.3% (inactive) |
| CCN1C(=O)C(=O)N(CC(=O)Nc2cc(C)ccc2C)C1=O | 4.41% (inactive) |
| O=C(COc1ccccc1Cl)N1N=C(c2cccs2)CC1c1ccco1 (stereo unspecified) | -9.15% (inactive) |
| CC(C)Cc1nnc(NC(=O)CCNC(=O)c2ccccc2Cl)s1 | 6.33% (inactive) |
| COc1ccccc1C(=O)NCCC(=O)NC1=NCCS1 | 16.5% (inactive) |
| CC(=O)c1sc(NC(=O)CCN2C(=O)C3CC=CCC3C2=O)nc1-c1ccccc1 (stereo unspecified) | -6.85% (inactive) |

| SMILES | potentiation |
| --- | --- |
| Cc1cccc(NS(=O)(=O)c2ccc(C)c(C(=O)NCC(c3ccccc3)N(C)C)c2)c1 (stereo unspecified) | 1.06% (inactive) |
| CCCc1ccc(C(=O)COC(=O)CN2C(=O)NC3(CCCCC3C)C2=O)cc1 (stereo unspecified) | -5.74% (inactive) |
| CC(C)n1ncc2c(C(=O)NCc3ccccc3CN(C)C)cc(C3CC3)nc21 | 3.73% (inactive) |
| Cn1c(N)c(C(=O)COC(=O)/C=C/c2cccc(C(F)(F)F)c2)c(=O)n(C)c1=O | -32.4% (inactive) |
| CC(C)c1ccc(/C=C/C(=O)NCCCN2CCOCC2)cc1 | -19.8% (inactive) |
| Cc1ccc(NC(=S)N(Cc2ccco2)C(C)c2cccs2)cc1 (stereo unspecified) | 141% (active) |
| CCOc1ncccc1C(=O)OCC(=O)Nc1cccc(S(=O)(=O)N2CCCCCC2)c1 | -26.2% (inactive) |
| O=C(CN1CCCCC1)NC(=O)Nc1ccccc1F | -35.8% (inactive) |
| COc1ccc(CCNC(=O)COc2ccc3c(c2)OCO3)cc1 | 18.8% (inactive) |
| COc1ccc(C)cc1NC(=O)CN1c2cccc3cccc(c23)S1(=O)=O | -17.5% (inactive) |
| O=C(COC(=O)c1c(Cl)cccc1Cl)Nc1cccc(S(=O)(=O)NC2=NCCCCC2)c1 | 4.82% (inactive) |
| O=C(Nc1cccc2cccnc12)C(F)(F)F | 13.4% (inactive) |
| COc1ccc(C(=O)OCC(=O)c2cc(C)n(CC3CCCO3)c2C)cc1[N+](=O)[O-] (stereo unspecified) | 9.08% (inactive) |
| O=C(CSc1ccccc1)Nc1cccc(S(=O)(=O)N2CCCCC2)c1 | -6.03% (inactive) |
| COc1cccc(NC(=O)COC(=O)/C=C/c2ccco2)c1 | 11% (inactive) |
| O=C(OCC(=O)N1CCOCC1)c1ccc2ccccc2c1 | 17.8% (inactive) |
| CCN(CC)c1ccc(NC(=O)CN2C(=O)NC3(CCc4ccccc43)C2=O)cc1 (stereo unspecified) | -5.69% (inactive) |
| COC(=O)c1sc2[nH]c(=S)n(N)c(=O)c2c1C | -11.7% (inactive) |
| CCCCn1nc(C(=O)Nc2cccc(C(=O)NC3CC3)c2)c2ccccc2c1=O | -5.5% (inactive) |
| CC1CCN(C(=O)COC(=O)c2cc(=O)[nH]c3ccccc23)CC1 | -1.92% (inactive) |
| CN(C)S(=O)(=O)c1cccc(NC(=O)COc2ccc3ccccc3c2)c1 | 2.88% (inactive) |
| COc1ccccc1C(=O)NCC(=O)OCC(=O)Nc1nnc(-c2ccccc2)o1 | 8.76% (inactive) |
| CN(C)C(CNC(=O)c1ccc(OCc2cn3ccccc3n2)cc1)c1ccco1 (stereo unspecified) | -3.83% (inactive) |

| SMILES | potentiation |
| --- | --- |
| COc1ccc(NC(=O)CN(C)C(=O)c2cc(C3CC3)nn2-c2ccccc2)cc1 | 14.7% (inactive) |
| O=C(CSc1nc2[nH]c(=O)[nH]c(=O)c2s1)Nc1cccc(F)c1 | 19.7% (inactive) |
| COc1ccc(C(C[N+](=O)[O-])n2nc(C)cc2C)cc1 (stereo unspecified) | 0.93% (inactive) |
| O=C(Nc1ccccn1)C1CCN(S(=O)(=O)c2ccc3c(c2)OCCO3)CC1 | 1.92% (inactive) |
| Cc1ccc(-c2ccc(/C=C(\C#N)C(N)=S)o2)c([N+](=O)[O-])c1 | -9.36% (inactive) |
| CN(C)CCN=c1cc(-c2ccccc2)oc2ccc(Cl)cc12 | -6.88% (inactive) |
| O=C(NCCC1=CCCCC1)c1ccc(-n2cncn2)cc1 | -28.9% (inactive) |
| O=S(=O)(NCCc1ccccn1)c1cc(Cl)cc(Cl)c1O | 2.4% (inactive) |
| CCN(CC(=O)NCc1cccs1)C(=O)/C=C/c1ccc(C)cc1 | -0.0424% (inactive) |
| COc1ccccc1-n1nnnc1SCC(=O)NC(=O)Cc1ccccc1 | 2.96% (inactive) |
| CC(C)Nc1ncnc2c1nnn2Cc1ccccc1 | -2.19% (inactive) |
| CCOc1ncccc1C(=O)OCC(=O)c1c[nH]c2ccccc12 | 3.1% (inactive) |
| Nc1cc(N)nc(SCC(=O)Nc2cccc(S(=O)(=O)N3CCCCC3)c2)n1 | 0.644% (inactive) |
| CCOc1ccc(S(=O)(=O)N2CCCCC2)cc1NC(=O)CN1CCCC1c1cccs1 (stereo unspecified) | -19.8% (inactive) |
| COc1ccccc1N1CCN(CC(=O)Nc2ccnn2C2CCCC2)CC1 | 4.7% (inactive) |
| Cc1cc(C(=O)Nc2nnc(C3CC3)s2)c(C)s1 | 9.37% (inactive) |
| COc1ccc(-c2sc3ccc(OC)cc3c2C#Cc2ccccn2)cc1 | -1.97% (inactive) |
| COc1ccc2c(C)cc(SCC(=O)NCC3CCCO3)nc2c1 (stereo unspecified) | -8.57% (inactive) |
| O=C(NNC(=O)c1cc(S(=O)(=O)N2CCCCC2)ccc1Cl)c1ccccc1O | -1.67% (inactive) |
| COc1ccccc1C(=O)Nc1ccc(C)c(S(=O)(=O)N2CCCCC2)c1 | -33.7% (inactive) |
| COc1ccc(-c2cc(C(=O)NCCCN3CCCC3=O)c3ccccc3n2)cc1OC | -7.67% (inactive) |
| COc1cccc(NC(=O)CN(C)CC(=O)c2c(N)n(Cc3ccccc3)c(=O)n(C)c2=O)c1 | 23.5% (inactive) |
